# IDE exosite FP = exo-site inhibitors of human IDE, primary screen, biochemical, fluorescence anisotropy, probe displacement; Insulin-degrading enzyme (Homo sapiens), P14735; purified IDE, FL-6b probe fluorescence polarization; stronger effect = lower value; z-score at 20 µM; 6.3% of 17,000 active; AID 1259349, 2017;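 active = z-score of -3 or lower, meaning strong loss of probe binding signal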;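 also: His-tagged human IDE residues 42-1019 made in E. coli with 30 nM FL-6b probe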
# Target sequence (P14735 42-1019 limits assumed): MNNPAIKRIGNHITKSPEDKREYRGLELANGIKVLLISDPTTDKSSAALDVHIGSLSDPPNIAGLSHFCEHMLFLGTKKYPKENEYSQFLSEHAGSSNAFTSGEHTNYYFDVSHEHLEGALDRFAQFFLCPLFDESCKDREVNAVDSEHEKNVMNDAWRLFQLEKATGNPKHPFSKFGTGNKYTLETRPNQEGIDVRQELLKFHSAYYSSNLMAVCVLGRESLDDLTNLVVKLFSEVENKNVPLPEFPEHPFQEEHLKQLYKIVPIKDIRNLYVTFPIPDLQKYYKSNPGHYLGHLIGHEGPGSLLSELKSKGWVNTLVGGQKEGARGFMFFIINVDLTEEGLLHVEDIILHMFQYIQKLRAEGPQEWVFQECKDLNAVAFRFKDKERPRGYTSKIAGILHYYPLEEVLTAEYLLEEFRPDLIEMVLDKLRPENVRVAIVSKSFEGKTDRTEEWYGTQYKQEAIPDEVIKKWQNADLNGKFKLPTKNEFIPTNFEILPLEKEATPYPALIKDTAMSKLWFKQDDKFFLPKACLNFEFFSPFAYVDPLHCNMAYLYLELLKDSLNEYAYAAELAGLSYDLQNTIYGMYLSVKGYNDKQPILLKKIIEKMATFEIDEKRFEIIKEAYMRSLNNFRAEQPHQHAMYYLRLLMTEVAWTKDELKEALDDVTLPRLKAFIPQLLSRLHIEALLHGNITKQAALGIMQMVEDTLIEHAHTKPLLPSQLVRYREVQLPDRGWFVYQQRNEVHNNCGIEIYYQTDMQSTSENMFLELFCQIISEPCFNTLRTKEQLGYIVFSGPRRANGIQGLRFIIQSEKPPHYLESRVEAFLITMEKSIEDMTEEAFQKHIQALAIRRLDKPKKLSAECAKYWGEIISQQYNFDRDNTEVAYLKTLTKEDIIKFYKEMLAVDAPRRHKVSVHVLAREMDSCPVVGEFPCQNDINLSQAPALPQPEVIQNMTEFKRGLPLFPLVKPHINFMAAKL
# Numbers stand for hits; n = inactive; ! = not active in a repeat. This excerpt belongs to a sample that is enriched for hits.
SMILES,IDE exosite FP
C/C=C/c1ccccc1[C@@H]1[C@@H](CO)N(c2ncc(CC)s2)[C@H]1C#N,n
O=C(CN1CCOCC1)N1CCCCN2[C@@H](CO)[C@@H](c3ccc(C#Cc4ccccc4)cc3)[C@@H]2C1,-5.5
C[C@@H]1CN([C@@H](C)CO)C(=O)c2c(c3ccccc3n2C)-c2ccccc2CO[C@@H]1CN(C)C(=O)Nc1ccccc1C(F)(F)F,n
COc1cccc(-c2ccc([C@H]3[C@@H](CO)N4CCCCN(Cc5cncnc5)C[C@@H]34)cc2)c1,n
COc1ccc(-c2ccc([C@@H]3[C@H](C#N)N(C(=O)c4cccnc4)[C@H]3CO)cc2)cc1,n
CO[C@@H]1CN(C)C(=O)c2cc(NC(=O)c3cnccn3)ccc2OC[C@H](C)NC[C@@H]1C,n
COc1cccc(-c2ccc([C@H]3[C@@H](C#N)N(C(=O)c4ccccn4)[C@H]3CO)cc2)c1,-3.77
CC(C)NC(=O)N1[C@H](C#N)[C@@H](c2ccc(C#CC3CCCCC3)cc2)[C@@H]1CO,n
CC(C)(O)C#Cc1ccc([C@H]2[C@H]3CN(S(C)(=O)=O)CCCCN3[C@H]2CO)cc1,n
O=C(C1CCOCC1)N1CC(=O)N2[C@H](C1)[C@@H](c1ccc(Br)cc1)[C@@H]2CO,n
COc1cccc(S(=O)(=O)N(C)C[C@@H]2OCc3ccccc3-c3c(n(C)c4ccccc34)C(=O)N([C@H](C)CO)C[C@H]2C)c1,n
O=C(NC[C@@H]1[C@@H](c2ccccc2)[C@H](CO)N1C(=O)C1CC1)NC1CCCC1,n
CCCC#Cc1ccc([C@H]2[C@H](CO)N3C(=O)CN(C(=O)Cc4cccnc4)C[C@@H]23)cc1,n
COc1ccc(C#Cc2ccc([C@@H]3[C@H]4CN(Cc5ccncc5)CCCCN4[C@H]3CO)cc2)cc1,n
COc1ccc(-c2ccc([C@@H]3[C@H]4CN(C(=O)Cc5ccccn5)CC(=O)N4[C@H]3CO)cc2)cc1,n
C[C@H](NC(=O)C[C@@H]1C=C[C@@H](NS(=O)(=O)c2cccc(F)c2)[C@@H](CO)O1)c1ccccc1,n
Cc1ccccc1-c1cnc2c(c1)C(=O)N([C@@H](C)CO)C[C@@H](C)[C@@H](CN(C)Cc1ccccc1F)O2,n
COc1ccc(NC(=O)N2CC(=O)N3[C@H](CO)[C@@H](c4ccc(Br)cc4)[C@@H]3C2)cc1,n
O=C(C1CCOCC1)N1CC(=O)N2[C@H](C1)[C@H](c1ccc(/C=C/c3ccccc3)cc1)[C@@H]2CO,-3.3
CCCC#Cc1ccc([C@H]2[C@@H](C#N)N(C(=O)CN3CCOCC3)[C@H]2CO)cc1,n
CCS(=O)(=O)N[C@@H]1CC[C@@H](CC(=O)NCc2ccc(Cl)cc2)O[C@@H]1CO,n
Cc1ccc(NC(=O)Nc2ccc3c(c2)C(=O)N(C)[C@@H]2CC[C@@H](CC(=O)NCC(F)(F)F)O[C@@H]2CO3)cc1,n
COCC(=O)N1CC(=O)N2[C@@H](CO)[C@H](c3ccc(-c4ccncc4)cc3)[C@@H]2C1,n
COCC(=O)N1[C@@H](C#N)[C@@H](c2ccc(C#Cc3ccccc3F)cc2)[C@@H]1CO,n
Cc1ccccc1-c1ccc([C@H]2[C@@H](CO)N3CCCCN(C(=O)NC4CCCC4)C[C@H]23)cc1,-17.3
SMILES,IDE exosite FP
CCC(=O)N1CCCCN2[C@H](C1)[C@@H](c1ccc(-c3cccnc3)cc1)[C@@H]2CO,n
N#C[C@H]1[C@@H](c2ccc(C#Cc3ccccc3F)cc2)[C@@H](CO)N1C(=O)C1CCC1,n
CN(C)C(=O)c1cccc(-c2ccc(C3[C@H]4CNC[C@@H]3N4Cc3nccs3)cc2)c1 (stereo partly drawn),n
CCC(=O)N1CC(=O)N2[C@H](C1)[C@H](c1ccc(-c3ccccc3F)cc1)[C@@H]2CO,-3.53
O=C(C1CCCCC1)N1CC(=O)N2[C@H](CO)[C@@H](c3ccc(C#CCc4ccccc4)cc3)[C@@H]2C1,n
O=C(c1ccccc1)N1[C@@H](CO)[C@@H](c2ccccc2)C12CN(Cc1nccs1)C2,n
COc1ccccc1-c1ccc([C@H]2[C@@H](CO)N3CCCCN(Cc4ccncc4)C[C@@H]23)cc1,-4.6
COc1ccccc1C#Cc1ccc([C@@H]2[C@@H](CO)N3CCCCN(C(=O)C4CCC4)C[C@H]23)cc1,-8.3
O=C(C1CCC1)N1CC(=O)N2[C@H](CO)[C@@H](c3ccc(C#CCc4ccccc4)cc3)[C@H]2C1,n
N#C[C@@H]1[C@H](c2ccccc2)[C@H](CO)N1C(=O)c1cc(Cl)cc(Cl)c1,n
Cc1ccccc1-c1ccc([C@H]2[C@H]3CN(C(=O)NC4CCCC4)CCCCN3[C@H]2CO)cc1,-5.69
COCC#Cc1ccc([C@H]2[C@@H](CO)N3CCCCN(Cc4ccncc4)C[C@H]23)cc1,n
CO[C@@H](CN(C)CC1CCOCC1)[C@H](C)CN(C(=O)Nc1ccc(F)cc1)[C@H](C)CO,n
Cc1ccccc1-c1ccc([C@H]2[C@@H](CO)N3CCCCN(C(=O)CN4CCOCC4)C[C@H]23)cc1,-9.9
O=C(CC(F)(F)F)N1C[C@@H]2[C@H](c3ccccc31)[C@H](CO)N2C(=O)C1CCCCC1,n
COc1ccc(C#Cc2ccc([C@@H]3[C@H](CO)N4CCCCN(C(=O)Nc5ccccc5F)C[C@@H]34)cc2)cc1,n
O=C(c1ccc(F)cc1)N1CC(=O)N2[C@H](CO)[C@@H](c3ccc(C4=CCCC4)cc3)[C@H]2C1,n
COc1ccc(C#Cc2ccc([C@@H]3[C@H]4CN(C(=O)NC(C)C)CC(=O)N4[C@H]3CO)cc2)cc1,n
CCC(=O)N1[C@H](CO)[C@H](c2ccccc2)C12CN(C(=O)c1ccncc1)C2,n
COc1ccc(NC(=O)N2CCCCN3[C@H](CO)[C@H](c4ccc(C5=CCCCC5)cc4)[C@@H]3C2)cc1,n
CN1C(=O)c2cc(NC(=O)c3cccc(F)c3)ccc2OC[C@H]2O[C@H](CC(=O)NCC3CCCCC3)CC[C@H]21,-3.23!
CCCNC(=O)[C@H]1[C@H](CO)[C@H]2Cn3c(ccc(/C=C/c4ccccc4)c3=O)[C@H]2N1CC1CC1,n
C[C@H](CO)N1C[C@H](C)[C@H](CN(C)C(=O)NC2CCCCC2)OCc2cn(nn2)CCCC1=O,n
COc1ccccc1-c1ccc([C@H]2[C@@H](CO)N(C(=O)C3CCOCC3)[C@H]2C#N)cc1,-8.3
CCC(=O)N1[C@@H](CO)[C@H](c2ccc(-c3cccnc3)cc2)[C@@H]1CN(CC)C(C)=O,n
SMILES,IDE exosite FP
N#C[C@H]1[C@H](c2ccc(-c3ccc(F)cc3)cc2)[C@@H](CO)N1c1nc(-c2ccccc2)cs1,n
Cc1ccc(-c2ccc([C@@H]3[C@@H](CO)N4C(=O)CN(C(=O)NC(C)C)C[C@H]34)cc2)cc1,n
C[C@H]1CCCCO[C@H](CN(C)C(=O)CCCN(C)C)[C@@H](C)CN([C@@H](C)CO)C(=O)c2cc(NS(=O)(=O)c3ccc(Cl)cc3)ccc2O1,n
COc1cccc(-c2ccccc2[C@H]2[C@@H](CO)N(C(=O)Nc3ccc(F)cc3)[C@H]2C#N)c1,n
COc1ccc2c3c(n(C)c2c1)[C@@H](CO)N(C(=O)CN1CCOCC1)CC31CCN(C(=O)Nc2cccc(F)c2)CC1,n
CC=Cc1ccc2n(c1=O)C[C@@H]1[C@@H](CO)[C@H](C(=O)NCCC)[C@H]2N1Cc1ccccc1OC (mixture of isomers),n
CCS(=O)(=O)N1CC(=O)N2[C@H](CO)[C@@H](c3ccc(-c4cccc(F)c4)cc3)[C@H]2C1,n
C[C@@H]1CN([C@H](C)CO)C(=O)c2ccccc2-c2ccccc2CO[C@@H]1CN(C)Cc1ccccc1C(F)(F)F,n

# Screens: PubChem, Broad Institute
